Our source for the outcome and AC50 values is PubChem BioAssay (EPA / NIEHS).

Structures are written as SMILES. Where “and” joins values, the source holds several entries; their conditions need not be identical. Equal values may be shown once. The source holds several records for some structures; these can differ, active in one and inactive in another. Calls of active or inactive are those of the source. How the source made its calls: active means hit-call score of the fitted dose curve at least 0.9, where 1 is the maximum; inactive means score below 0.9.

Read-out in assay [1]: Tissue Factor, F3 (gene 2152)
The experiment in a line: BSK_CASM3C_TissueFactor: BioMAP Diversity Plus: CASM3C Assay for Tissue Factor Biomarker Activity (AID 2283052).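 Further: cell surface tissue factor protein level read by ELISA.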 The following applies: primary human coronary artery smooth muscle cells; actives raise or lower the signal.

Read-out in assay [2]: Interferon-gamma inducible Protein 10 (IP10), CXCL10 (gene 3627)
The experiment in a line: BSK_hDFCGF_IP10: BioMAP Diversity Plus: hDFCGF Assay for Interferon-gamma inducible Protein 10 (IP10) Biomarker Activity (AID 2283053). As to conditions: primary human foreskin fibroblasts; actives raise or lower the signal. The method, boiled down:
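Primary foreskin fibroblasts, human; 24 h compound exposure; IP-10 by ELISA; bidirectional fit vs DMSO.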

Read-out in assay [3]: Urokinase-type plasminogen activator receptor (uPAR), PLAUR (gene 5329)
The experiment in a line: BSK_CASM3C_uPAR: BioMAP Diversity Plus: CASM3C Assay for Urokinase-type plasminogen activator receptor (uPAR) Biomarker Activity (AID 2283054).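 Further: cell-surface uPAR protein level quantified by ELISA.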 The following applies: primary human coronary artery smooth muscle cells; actives raise or lower the signal.

Read-out in assay [4]: Vascular cell adhesion molecule 1 (VCAM1), VCAM1 (gene 7412)
The assay is described as follows: BSK_CASM3C_VCAM1: BioMAP Diversity Plus: CASM3C Assay for Vascular cell adhesion molecule 1 (VCAM1) Biomarker Activity (AID 2283055).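 Further: VCAM-1 protein level quantified by ELISA on the cells.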 As to conditions: primary human coronary artery smooth muscle cells; actives raise or lower the signal.

Read-out in assay [5]: Collagen III, COL3A1 (gene 1281)
The experiment in a line: BSK_hDFCGF_CollagenIII: BioMAP Diversity Plus: hDFCGF Assay for Collagen III Biomarker Activity (AID 2283056). The following applies: primary human foreskin fibroblasts; actives raise or lower the signal. The method, boiled down:
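ELISA read-out of collagen III from human skin fibroblast cultures sampled 24 h post-dosing. Values were derived by bidirectional fitting relative to the DMSO vehicle control.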

Read-out in assay [6]: Epidermal growth factor receptor (EGFR), EGFR (gene 1956)
The experiment in a line: BSK_hDFCGF_EGFR: BioMAP Diversity Plus: hDFCGF Assay for Epidermal growth factor receptor (EGFR) Biomarker Activity (AID 2283057). As to conditions: primary human foreskin fibroblasts; actives raise or lower the signal. The gist of the method: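 hDFCGF system, primary human foreskin fibroblasts; compound 24 h; EGFR measured by ELISA; DMSO = negative control/baseline; bidirectional fitting.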

Read-out in assay [7]: Interleukin-8 (IL8), CXCL8 (gene 3576)
The assay is described as follows: BSK_hDFCGF_IL8: BioMAP Diversity Plus: hDFCGF Assay for Interleukin-8 (IL8) Biomarker Activity (AID 2283058). The following applies: primary human foreskin fibroblasts; actives raise or lower the signal. The method, boiled down: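 Cells used are human skin primary fibroblasts. Chemical is added, cultures run 24 h, then IL-8 is quantified by ELISA, and gain or loss versus DMSO control is fitted in both directions.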

Assay [8] can be described thus: BSK_hDFCGF_Proliferation: Cell Proliferation Assessment in the BioMAP Diversity Plus: hDFCGF Assay (AID 2283059).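 Further: curves fitted for both rise and fall of signal versus DMSO baseline.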 As to conditions: primary human foreskin fibroblasts. The gist of the method:
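Primary human foreskin fibroblasts, sub-confluent; […]; 10% TCA fix, 0.1% SRB stain, A560 total protein. Gain/loss fitted bidirectionally vs DMSO control.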

Read-out in assay [9]: Macrophage colony-stimulating factor (MCSF), CSF1 (gene 1435)
The assay is described as follows: BSK_hDFCGF_MCSF: BioMAP Diversity Plus: hDFCGF Assay for Macrophage colony-stimulating factor (MCSF) Biomarker Activity (AID 2283060). As to conditions: primary human foreskin fibroblasts; actives raise or lower the signal. The gist of the method: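 Primary human foreskin fibroblasts dosed with chemical; 24 h later, M-CSF quantified by ELISA; curves fitted in both directions vs DMSO negative control.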

The nature of assay [10]: BSK_hDFCGF_SRB: Viability Assessment in the BioMAP Diversity Plus: hDFCGF Assay (AID 2283061).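 Further: cells exposed to compound for 24 h before the read.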 As to conditions: primary human foreskin fibroblasts. The method, boiled down:
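Readout is SRB absorbance at 560 nm, reflecting total protein in parallel cultures of human foreskin fibroblasts harvested 24 h after chemical dosing. Activity was fitted bidirectionally relative to DMSO.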

Read-out in assay [11]: TIMP metallopeptidase inhibitor 1 (TIMP1), TIMP1 (gene 7076)
The experiment in a line: BSK_hDFCGF_TIMP1: BioMAP Diversity Plus: hDFCGF Assay for TIMP metallopeptidase inhibitor 1 (TIMP1) Biomarker Activity (AID 2283062). The following applies: primary human foreskin fibroblasts; actives raise or lower the signal. The gist of the method: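 Human skin fibroblasts (primary), hDFCGF system; compound exposure 24 h; TIMP-1 by ELISA; bidirectional fit vs DMSO negative control; overt cytotoxicity by SRB in parallel wells.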

Read-out in assay [12]: Monokine induced gamma interferon (MIG), CXCL9 (gene 4283)
The assay is described as follows: BSK_hDFCGF_MIG: BioMAP Diversity Plus: hDFCGF Assay for Monokine induced gamma interferon (MIG) Biomarker Activity (AID 2283063). The following applies: primary human foreskin fibroblasts; actives raise or lower the signal. The gist of the method: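 Chemicals were added to primary human foreskin fibroblast cultures, which were sampled 24 h later. MIG levels were then quantified by ELISA and responses fitted in both directions relative to DMSO.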

Read-out in assay [13]: Matrix Metallopeptidase 1 (MMP1), MMP1 (gene 4312)
The experiment in a line: BSK_hDFCGF_MMP1: BioMAP Diversity Plus: hDFCGF Assay for Matrix Metallopeptidase 1 (MMP1) Biomarker Activity (AID 2283064). As to conditions: primary human foreskin fibroblasts; actives raise or lower the signal. The gist of the method:
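Primary human foreskin fibroblasts in the hDFCGF system were dosed with test chemical, and MMP1 was measured by ELISA 24 h later. Values come from bidirectional curve fitting against the DMSO baseline.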

Read-out in assay [14]: Plasminogen activator inhibitor-1 (PAI1), SERPINE1 (gene 5054)
The experiment in a line: BSK_hDFCGF_PAI1: BioMAP Diversity Plus: hDFCGF Assay for Plasminogen activator inhibitor-1 (PAI1) Biomarker Activity (AID 2283066). The following applies: primary human foreskin fibroblasts; actives raise or lower the signal. The method, boiled down:
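Primary dermal fibroblasts (human foreskin), hDFCGF system; compound 24 h; PAI-1 by ELISA; bidirectional fit vs DMSO control.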

Read-out in assay [15]: Intercellular Adhesion Molecule 1 (ICAM1), ICAM1 (gene 3383)
The experiment in a line: BSK_KF3CT_ICAM1: BioMAP Diversity Plus: KF3CT Assay for Intercellular Adhesion Molecule 1 (ICAM1) Biomarker Activity (AID 2283067). As to conditions: primary human keratinocytes with fibroblasts; actives raise or lower the signal. The method, boiled down:
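ICAM-1 levels are measured by ELISA 24 h after dosing a primary human co-culture of keratinocytes and foreskin fibroblasts. Activity in either direction is fitted relative to DMSO vehicle.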

The nature of assay [16]: BSK_KF3CT_SRB: Viability Assessment in the BioMAP Diversity Plus: KF3CT Assay (AID 2283069).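 Further: total protein by sulforhodamine B staining as a cytotoxicity measure; read 24 h after compound addition.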 As to conditions: primary human keratinocytes with fibroblasts. The gist of the method:
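Human primary keratinocyte plus foreskin fibroblast co-culture exposed to chemicals for 24 h. Total protein measured by 0.1% sulforhodamine B staining after 10% TCA fixation, read at 560 nm; bidirectional fitting versus DMSO baseline.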

Read-out in assay [17]: TIMP metallopeptidase inhibitor 2 (TIMP2), TIMP2 (gene 7077)
The assay is described as follows: BSK_KF3CT_TIMP2: BioMAP Diversity Plus: KF3CT Assay for TIMP metallopeptidase inhibitor 2 (TIMP2) Biomarker Activity (AID 2283071). The following applies: primary human keratinocytes with fibroblasts; actives raise or lower the signal. The method, boiled down: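 Cells: human keratinocytes co-cultured with foreskin fibroblasts. Treat with chemical, 24 h. Measure TIMP-2 by ELISA; fit curves bidirectionally vs DMSO baseline.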

Read-out in assay [18]: Interleukin-1 alpha (IL1a), IL1A (gene 3552)
The experiment in a line: BSK_KF3CT_IL1a: BioMAP Diversity Plus: KF3CT Assay for Interleukin-1 alpha (IL1a) Biomarker Activity (AID 2283070). The following applies: primary human keratinocytes with fibroblasts; actives raise or lower the signal. The gist of the method: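 Human keratinocyte plus foreskin fibroblast primary co-culture, sampled 24 h after chemical dosing. IL-1a measured by ELISA; responses fitted bidirectionally against DMSO baseline (negative control), so gain or loss of signal both count.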

On to `CC(C)Cc1ccc(C(C)C(=O)O)cc1` (stereo not given), for which the outcome in assay [1], in assay [2], in assay [3], in assay [4], in assay [6] and in [7] was inactive. In addition, the result in assay [8], in assay [9], in assay [10], in [11], in assay [12] and in assay [13] was inactive. Further, the result in assay [14], in assay [15], in [16] and in assay [17] was inactive. For the same compound, in assay [5], the AC50 (commonly the concentration at which the activity in the assay is half-maximal) is 3.33 µM (active).

For the compound `O=C(O)C(F)(F)C(F)(F)C(F)(F)C(F)(F)C(F)(F)C(F)(F)C(F)(F)C(F)F`, the result in assay [1], in assay [2], in assay [3], in assay [4], in [5] and in assay [6] was inactive. The result in [7], in [9], in assay [11], in assay [12], in assay [13] and in [14] was inactive. Besides, the outcome in assay [15], in assay [16] and in assay [17] was inactive. Moreover, the concentration at half-maximal activity (AC50) in [5] is 10.7 µM (active); in assay [10], 20.1 µM (active) and 15.8 µM (active).

Consider `NC(=O)c1c(Cl)cccc1Cl`, for which the result in [1], in [2], in assay [3], in assay [4], in [5] and in assay [6] was inactive. Besides, the outcome in assay [7], in assay [9], in assay [10], in [11], in [12] and in assay [13] was inactive. Besides, the result in [14], in assay [15], in [16], in assay [18] and in assay [17] was inactive.

Turning to `c1ccc(OCCOc2ccccc2)cc1`, the result in assay [1], in assay [2], in [3], in assay [4], in assay [5] and in [6] was inactive. Further, the result in [7], in assay [9], in assay [10], in assay [11], in assay [12] and in [13] was inactive. Further, the result in [14], in assay [15], in [16] and in [17] was inactive. In addition, the AC50 in assay [10] is 150 nM (active).

On to `O=C(O)C(F)(F)OC(F)(F)C(F)(F)OC(F)(F)C(F)(F)C(F)(F)C(F)(F)F`, for which the result in assay [1], in assay [3], in [4], in [6], in [7] and in [10] was inactive. In addition, the outcome in assay [11], in assay [13], in [14], in assay [15], in [16] and in assay [17] was inactive. Also, the half-maximal activity concentration (AC50) is 15.6 µM (active) and 18.7 µM (active) in [2]; 22.3 µM (active) and 29.2 µM (active) in assay [5]; 6.97 µM (active) and 30 µM (active) in [9]; 10400 nM (active) in assay [10]; 12 µM (active) and 48.6 µM (active) in assay [12].
